Laboratory results: PMC4552634, “A New Set of Chemical Starting Points with Plasmodium falciparum Transmission-Blocking Potential for Antimalarial Drug Discovery” (PLoS ONE, 2015)
Like-named read-outs stand apart in the source and are kept apart here. Hit rate of the full screen: of about 13,000 compounds, about 3,200 (25%) showed an effect of 50% or more. The list shows a part of the results.

System: P. falciparum stage V gametocytes
Parameters: BacTiter-Glo ATP luminescence viability of purified stage V gametocytes in 384-well plates, per cent inhibition versus DMSO
Settings: 48 h, 5 µM, inhibitor

O=C(NC1CCN(Cc2ccc3c(c2)OCCO3)CC1)c1ccc(-c2cccc(C(F)(F)F)c2)s1 [TCMDC-134337]
% Inhibition: 32.78%

CN1C(=O)OC[C@@H]1Cc1ccc2[nH]cc(C3=CCN(Cc4ccccc4)CC3)c2c1 [TCMDC-137790]
% Inhibition: 15.2%

O=[N+]([O-])c1cccc(CNC2CCN(Cc3ccc4ccccc4c3)CC2)c1 [TCMDC-141202]
% Inhibition: 96.08%

COc1cc2c(cc1OC)CN(c1cc(N)c3cc(OC)c(OC)cc3n1)CC2.CS(=O)(=O)O [TCMDC-131968]
% Inhibition: 54.76%

Cc1nc(-c2nc(N3CCC(O)CC3)ncc2-c2ccsc2)sc1C [TCMDC-133149]
% Inhibition: 35.11%

COc1ccc(-c2nc3c4cc(I)ccc4c4ccccc4c3[nH]2)cc1 [TCMDC-124198]
% Inhibition: -15.52%

O=C(Nc1ccc(-c2cccc(-c3nc4ccc(C(F)(F)F)cc4[nH]3)c2)cc1)c1ccc(=O)[nH]n1 [TCMDC-137032]
% Inhibition: 18.19%

Cc1ccc(N/C(N)=N/c2ncccc2OCc2c(F)cccc2Cl)cc1 [TCMDC-138944]
% Inhibition: 83.96%

CCCCNCc1ccc(-c2nc(CN(CCCn3ccnc3)C(=O)NC3CC3c3ccccc3)cs2)cc1 (stereo not drawn) [TCMDC-141638]
% Inhibition: 80.86%

COc1ccc(NC(=O)CCNc2ccnc(NCCc3ccc(F)cc3)n2)cc1 [TCMDC-134823]
% Inhibition: 38.74%

COc1ccc2nccc([C@@H](O)CN3CCC(NC(=O)/C=C/c4cc(F)cc(Br)c4)CC3)c2c1 [TCMDC-141031]
% Inhibition: -7.765%

CNC(=O)c1c(NC(=O)c2cccs2)sc2c1CCCC2 [TCMDC-125739]
% Inhibition: -2.665%

N#Cc1ccc(Sc2nnc(-c3ccccc3Cl)n2CC2CCCCC2)cc1[N+](=O)[O-] [TCMDC-135616]
% Inhibition: 15.71%

COc1cccc(CN2CCCC(COC(c3ccc(F)cc3)c3ccc(F)cc3)C2)c1O (stereo not shown) [TCMDC-136038]
% Inhibition: -18.09%

CCc1c(CCNCCCCCCNCc2ccc3c(c2CC)OCO3)ccc(OC)c1OC [TCMDC-132068]
% Inhibition: 92.52%

COc1ccc(-c2nc3c(N)nc(N)nc3nc2C(C)C)cc1 [TCMDC-132109]
% Inhibition: -10.94%

CCNc1cc(C)nc(Nc2ccccc2)n1 [TCMDC-134006]
% Inhibition: 18.88%

Cc1nc(-c2cccc(Nc3nccc(NCC(O)c4ccccc4C)n3)c2)cs1 (stereo not shown) [TCMDC-136567]
% Inhibition: -8.142%

COc1cc2ncnc(Nc3ccc(OCc4ccccc4Br)c(OC)c3)c2cc1OC [TCMDC-131915]
% Inhibition: -3.642%

O=C(CSc1nccn1C1CCCC1)Nc1cc(C(F)(F)F)ccc1Cl [TCMDC-125066]
% Inhibition: 0.3827%

CCCc1cc(Cc2cnc(N)nc2N)cc2c1OC(C)C2C (stereo not shown) [TCMDC-138047]
% Inhibition: 3.526%

O=c1cc(NCCCNC2CCc3c(Cl)cc(Cl)cc32)[nH]c2ccccc12 (stereo not shown) [TCMDC-139485]
% Inhibition: 17.36%

CC(C)NCc1cccc(-c2cccc(NC(=O)c3cccc(C#N)c3)c2)c1 [TCMDC-132662]
% Inhibition: 13.1%

COc1cccc(C=Cc2nc(=O)c3ccccc3o2)c1OC [TCMDC-124577]
% Inhibition: 34.84%

CN(C)C(CNC(=O)c1cc(-c2ccncc2)c(-c2ccc(NC(=O)Nc3cccc(F)c3)cc2)o1)c1ccccc1 (stereo not shown) [TCMDC-135782]
% Inhibition: 6.274%

O=C(Cn1c(CCc2cccc(F)c2F)nc(=O)c2cccnc21)N(Cc1ccc(-c2ccc(C(F)(F)F)cc2)cc1)C1CCN(C2CCSCC2)CC1 [TCMDC-136559]
% Inhibition: 46.52%

Cc1cc2nc(-c3ccc(C(=O)NCc4ccc(C(C)(C)C)cc4)cc3)[nH]c2cc1C [TCMDC-140433]
% Inhibition: -24.96%

O=C(/C=C/c1ccc(Cl)c(Cl)c1)NCCCCN1CCCN(C(=O)Nc2ccc(Cl)c(Cl)c2)CC1 [TCMDC-135932]
% Inhibition: 87.86%

CN(C)c1ccc(-c2csc(C(=O)NCC3CCN(Cc4ccc(C(C)(C)C)cc4)C3)c2)cc1 (stereo not shown) [TCMDC-134449]
% Inhibition: 80.7%

O=C(Nc1cc(C(F)(F)F)cc(C(F)(F)F)c1)N1CCC(CN2CCC(c3c[nH]c4ccccc34)CC2)CC1 [TCMDC-140192]
% Inhibition: -4.081%

NC(=O)C1CCN(Cc2ccc(-c3ccc(-c4nc5cc(C(F)(F)F)ccc5[nH]4)cc3)cc2)CC1.O=C(O)C(F)(F)F [TCMDC-132692]
% Inhibition: -81.89%

Cc1nc(N)nc(N)c1OCc1cccc2ccccc12 [TCMDC-131357]
% Inhibition: -0.5645%

CCOC(=O)N1CCN(CCCCNc2c3ccc(Cl)cc3nc3ccc(OC)cc23)CC1.Cl [TCMDC-137579]
% Inhibition: 70.35%

Cc1ccc2cc(NC(=O)c3cccc(C(=O)Nc4ccc5nc(C)ccc5c4)n3)ccc2n1 [TCMDC-139460]
% Inhibition: -22.62%

O=C(Cn1c2ccccc2c(=O)c2ccc(Cl)cc21)Nc1ccc(C(F)(F)F)cc1 [TCMDC-125568]
% Inhibition: 64.99%

Nc1c2nc(-c3c(F)cccc3Cl)[nH]c(=O)c2nc(=O)n1-c1ccccc1 [TCMDC-124052]
% Inhibition: 4.598%

CCc1ccc(C2CCN(CCCCNC(=O)c3ccc(NC(=O)c4ccc(Cl)cc4)cc3)CC2)c(OC(C)=O)c1 [TCMDC-138648]
% Inhibition: 96.99%

CCOC(=O)c1c(NC(NC(=O)c2ccc(C(C)(C)C)cc2)C(Cl)(Cl)Cl)sc2c1CCCC2 (stereo not drawn) [TCMDC-125722]
% Inhibition: 17.61%

CCCc1cc(O)c2c3c(c(=O)oc2c1)CN(C)CC3 [TCMDC-124226]
% Inhibition: -5.24%

CCCCN1CC[C@@H](CCC(O)c2cc(OCCC)nc3ccc(OC)cc23)[C@@H](CC)C1 (stereo partly shown) [TCMDC-131499]
% Inhibition: 36.19%

CC1CN(c2ccc(NC(=O)c3ccc(F)cc3)cc2)CCN1Cc1cccc(F)c1 (stereo not drawn) [TCMDC-135016]
% Inhibition: 10.14%

COC(=O)/C=C/c1ccc(CC(C)NCC(O)c2cccc(C(F)(F)F)c2)cc1 (stereo not shown) [TCMDC-131503]
% Inhibition (% Inhibition): -2.875%

CC[C@H]1C[N+]2([O-])CC[C@@H]1C[C@H]2[C@H](O)c1cc(-c2ccccc2)nc2ccc(OC)cc12 [TCMDC-141330]
% Inhibition: 6.04%
